# From PubChem
# POLI inh = inhibitors of human DNA polymerase iota | Q9UNA4 | Pol iota fluorescent replication assay, 10 min | Potency, µM (top dose mostly 115 µM), inactives show at the top dose activity, negative = inhibition, actives largely listed as inhibitors | 390,000 compounds, 1% hits | AID 588590; note: potency is the fitted concentration of half-maximal effect
#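 Fluorescent replication assay read twice, at 0 min and 10 min after adding 50 nM (final) substrate. Enzyme (10 nM) and compounds were first incubated 15 min at room temperature; enzyme-free buffer wells were negative controls.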
# WRN helicase inh = blocks human WRN helicase; 360,000 compounds, 0.46% hits; Potency, µM (titrated, usually from 114 µM), without a hit: top-dose activity change, negative = inhibition, actives largely listed as inhibitors; Q14191; WRN helicase unwinding, fluorescent forked duplex, kinetic; note: potency is the fitted concentration of half-maximal effect; % is set by controls: 0 for no effect and ±100 for the full control effect; nearly all actives have a fitted effect of over 55% in size
#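 Fluorescence dequenching readout, ex 525 nm/em 598 nm, kinetic mode: forked duplex DNA (100 nM final) with adjacent fluorophore and quencher unwound by WRN (20 nM final) with 2 mM ATP. Compound preincubation 15 min, room temperature.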
# Pol kappa inh = blocks human DNA polymerase kappa activity | Q9UBT6 | purified Pol kappa, fluorescent DNA synthesis assay, 10 min | Potency, µM (top dose mostly 107 µM), inactives show at the top dose activity, negative = inhibition, most hits filed as inhibitors | 400,000 compounds, 0.53% hits; note: potency is the fitted concentration of half-maximal effect; % is set by controls: 0 for no effect and ±100 for the full control effect
#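 Enzyme at 10 nM met test compounds for 15 min at room temperature. Substrate addition (50 nM final) began the reaction, which was monitored by fluorescence at 0 and 10 min.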
# POLH inh = DNA polymerase eta (human) inhibition | recombinant Pol eta, fluorescent DNA replication assay | Potency, µM (doses to about 114 µM), for inactives: at the highest dose activity change, negative = inhibition, usual class: inhibitors | 390,000 compounds, 1.2% hits; note: potency is the fitted concentration of half-maximal effect; % is set by controls: 0 for no effect and ±100 for the full control effect
# Target sequence (Q9Y253 whole entry, looked up): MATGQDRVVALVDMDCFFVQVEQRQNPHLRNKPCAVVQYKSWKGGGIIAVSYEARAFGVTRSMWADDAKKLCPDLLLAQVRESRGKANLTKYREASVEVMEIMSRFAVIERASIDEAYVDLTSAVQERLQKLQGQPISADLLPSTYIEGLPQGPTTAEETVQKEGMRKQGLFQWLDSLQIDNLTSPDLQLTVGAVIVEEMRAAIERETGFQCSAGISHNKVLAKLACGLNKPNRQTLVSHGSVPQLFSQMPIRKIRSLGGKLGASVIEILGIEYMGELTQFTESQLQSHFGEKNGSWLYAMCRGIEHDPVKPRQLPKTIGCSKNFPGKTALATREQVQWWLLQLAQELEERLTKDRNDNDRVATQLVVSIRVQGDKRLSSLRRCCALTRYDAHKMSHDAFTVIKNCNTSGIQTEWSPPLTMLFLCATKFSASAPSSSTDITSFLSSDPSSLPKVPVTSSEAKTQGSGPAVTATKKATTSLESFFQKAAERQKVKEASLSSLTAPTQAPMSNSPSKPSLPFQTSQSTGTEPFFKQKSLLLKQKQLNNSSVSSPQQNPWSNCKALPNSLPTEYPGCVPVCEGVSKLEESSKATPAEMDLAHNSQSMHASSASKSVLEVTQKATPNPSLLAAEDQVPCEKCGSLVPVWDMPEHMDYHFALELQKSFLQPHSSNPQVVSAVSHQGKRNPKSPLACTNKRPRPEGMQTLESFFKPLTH
#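 Fluorescent replication assay: 50 nM final substrate added after a 15 min room-temperature compound preincubation with 10 nM enzyme. Signal taken at 0 min and again at 10 min.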
# PI5P4K alpha inh = PI5P4K alpha (human) kinase inhibition. PI5P4Kalpha enzyme, ADP-Glo luminescence, 60 min; hits give low values. 330,000 compounds, 1.2% hits. max response, %; active = max response of -50% or lower; inconclusive = between -30% and -50%; inactive = -30% or higher; note: value at the top dose of about 77 µM; % is set by controls: 0 for no effect and ±100 for the full control effect
#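 Reactions run in 0.038 M HEPES pH 7.4, 0.28 mM EGTA, 0.1% CHAPS and 5% DMSO, with PI5P4Kalpha, substrate, compound and 5 microM ATP final, one hour at room temperature. Readout is ADP-Glo luminescence.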
# Pol beta inh-1 = DNA polymerase beta (human) inhibition; Pol beta primer extension/strand displacement, fluorescence kinetic; Potency, µM (titrated, usually from 114 µM), without a hit: top-dose activity change, negative = inhibition, hits mostly inhibitors; 340,000 compounds, 1.3% hits; note: potency is the fitted concentration of half-maximal effect; % is set by controls: 0 for no effect and ±100 for the full control effect
#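 Pol beta (10 nM) and compounds were preincubated 15 min at room temperature, then 50 nM substrate (final) started primer extension/strand displacement. Reads were taken at 0 and 10 min; concentration-response data were fitted to a four-parameter Hill equation.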
# Pol beta inh-2 = Validate hits inhibiting human DNA polymerase beta. shares compounds with Pol beta inh-1. Pol beta primer extension/strand displacement, fluorescence kinetic. Potency, µM, usual class: inhibitors. 250 compounds, 87% hits; calls by dose curve; note: potency is the fitted concentration of half-maximal effect
# Klenow counter = inhibits Klenow fragment polymerase in counter-screen. shares compounds with Pol beta inh-1. Klenow exo- polymerase counter-screen, fluorescent DNA substrate. activity change, negative = inhibition, % at 57.1 µM. 250 tested, under 10 active. AID 540300
# HIV RT counter = inhibits HIV-1 reverse transcriptase in counter-screen; shares compounds with Pol beta inh-1; HIV-1 RT polymerase activity, counter-screen; activity % (negative = inhibition, positive = activation), % at 57.1 µM; 250 tested, under 10 active
# POLB inh gel = DNA polymerase beta inhibition, radiolabeled validation | shares compounds with Pol beta inh-1 | radiolabeled primer extension gel assay, phosphorimager | inhibition, % at 10 µM | 110 compounds, 91% hits | AID 540325;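 active = inhibition at 10 µM of 30% or more; inconclusive = no clear call, values can overlap the other calls; inactive = inhibition at 10 µM under 30%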
# Numbers without * were called inactive; ? = inconclusive; · = no result shown; [ ] = dose if it differs, or a comment. Rows were chosen to be rich in hits. Some 2.8% of all compounds tested hit in one or more screens of this group. Unless noted, calls come from the whole dose curve; as a rule, active = well fitted curve in the direction sought with a large enough effect; inconclusive = small, poorly fitted or top-dose-only effect, or another doubt; inactive = no such curve, though single readings can be large; an effect the other way counts as inactive or inconclusive.
SMILES,POLI inh,WRN helicase inh,Pol kappa inh,POLH inh,PI5P4K alpha inh,Pol beta inh-1,Pol beta inh-2,Klenow counter,HIV RT counter,POLB inh gel
CCc1ccccc1NC(=O)Cn1nc(N2CCN(c3ccccc3OC)CC2)ccc1=O,-28%,·,-16%,-8%,·,0%,·,·,·,·
Nc1c(C(=O)NCC2CCCO2)sc2nc3c(c(-c4ccco4)c12)CC/C3=C\c1ccco1 (stereo not given),0.79µM*,2.8µM*,0.71µM*,0.71µM*,-100*,2.8µM*,11*,-7,-5,·
Cn1c(=O)[nH]c(=O)c2c1[nH]c(=S)n2CCCc1ccccc1,-28%,9%,-12%,?,-52*,43%,·,·,·,·
CC(NC(=O)/C(C#N)=C/c1ccc(Cl)c([N+](=O)[O-])c1)c1ccccc1 (stereo not given),-8%,-7%,-12%,-20%,-17,-1%,·,·,·,·
Cc1ccc(C)c(NC(=O)CSc2nc(=O)n(Cc3ccccn3)c3c2CCC3)c1,7%,·,-4%[60.1 µM],-15%,·,-18%,·,·,·,·
CCOc1ccc(Cc2nnc(SCC(=O)c3ccc(OC)cc3)o2)cc1,-8%,-3%,2%,-6%,·,7%,·,·,·,·
Cc1ccc(-c2cc(C(=O)N3CC(C)OC(C)C3)c3ccccc3n2)o1 (stereo not given),31%,-4%,2%,-17%,-3,·,·,·,·,·
Cc1cc2oc(=O)cc(-c3cc4ccccc4o3)c2cc1O,-103%,-25%,?,?,-22,0.25µM*,16*,-24,17,·
COc1ccc(NC(=O)c2ccc(NCCN3C(=O)CCC3=O)c([N+](=O)[O-])c2)cc1,-27%,-4%[11.6 µM],?,?,?,13µM*,?,-7,21,?
COc1ccc(C(=O)COC(=O)c2cc([N+](=O)[O-])ccc2N2CCOCC2)c(OC)c1,79µM*,4%[11.6 µM],-17%,?,-23,·,·,·,·,·
Cc1cc(C(=O)NC(Cc2c[nH]c3ccccc23)C(=O)O)c(C)o1 (stereo not given),132%,1%,-13%,-7%,-4,-1%,·,·,·,·
O=C(NCCc1ccccc1)c1cc(Sc2ccc(F)cc2F)nc2ccccc12,?,·,-2%[60.1 µM],-16%,·,0%,·,·,·,·
Cc1ccc(N2CC(NC(=O)c3cc4ccccc4o3)CC2=O)cc1C (stereo not given),2%,·,-8%[60.1 µM],-18%,·,3%,·,·,·,·
O=C(Nc1ccc2c(c1)OCO2)C1CCN(C(=O)CSc2ncnc3ccccc23)CC1,?,-7%[11.6 µM],-29%,79µM*,·,20µM*,35*,-7,40,85*
O=C(COc1ccccc1C(=O)Nc1ccccc1)Nc1ccc(-c2ccccc2)cc1,-13%,·,-2%,·,·,·,·,·,·,·
Cc1cc(C)c2cc(C#N)c(SCC(=O)NCc3ccco3)nc2c1,?,-29%,-8%,?,-24,20µM*,28*,-4,5,86*
O=C(Cn1cc(S(=O)(=O)Cc2ccc(F)cc2)c2ccccc21)NCc1ccccc1,-3%,·,-3%,-4%,·,-22%,·,·,·,·
O=C(Cc1cccs1)N1CCN(c2ccc([N+](=O)[O-])cc2)CC1,?,-14%,?,79µM*,?,20µM*,?,-35,60,65*
COc1ccc(CCn2c(=S)[nH]c(=O)c3c(C)cc(C)nc32)cc1OC,-5%,·,9%,·,·,·,·,·,·,·
COC(=O)CCC(=O)OC1(C)C(=O)C=C2C=C(C3CC3)N(C3CC3)C=C2C1=O (stereo not given),14µM*,6%,-16%,-14%,-3,-11%,·,·,·,·
CC(C)(C)C(=O)COC(=O)c1c2c(nc3ccccc13)CCC2,?,-12%[57.1 µM],-11%,79µM*,?,18µM*,·,·,·,·
Cc1ccc(CC(=O)NCCc2ccc(S(N)(=O)=O)cc2)cc1,-13%,0%,2%,2%,-1,22%,·,·,·,·
O=C(O)c1ccc2c(c1)C(=O)N(c1cccc(-c3nc4ccccc4s3)c1)C2=O,11%,-30%,-16%,-7%,-1,18µM*,14*,-28,25,·
NC(=O)c1c(NC(=O)CSc2nnc(-c3ccco3)n2-c2ccccc2)sc2c1CCC2,?,-31%,?,10µM*,-65*,4.5µM*,13*,-16,14,·
Cc1noc(C)c1C(=O)N1CCC[C@@]2(CCN(c3cccc(-c4ccccc4)c3)C2)C1,·,·,-1%[60.1 µM],·,·,·,·,·,·,·
SMILES,POLI inh,WRN helicase inh,Pol kappa inh,POLH inh,PI5P4K alpha inh,Pol beta inh-1,Pol beta inh-2,Klenow counter,HIV RT counter,POLB inh gel
CCc1ccc(C(c2ccccc2)c2c[nH]c3ccc(C)cc23)s1 (stereo not given),99%,·,-8%,-5%,·,22%,·,·,·,·
O=C(COC(=O)C1CCN(S(=O)(=O)c2cc([N+](=O)[O-])ccc2Cl)CC1)Nc1ncc(Cl)cc1Cl,?,?,79µM*,8.9µM*,-50*,8.9µM*,28*,-11,-23,86*
CC1CN(C(=O)N2CCC(C(=O)NCCCc3ccccc3)CC2)c2ccccc2O1 (stereo not given),27%,·,-4%,-14%,·,2%,·,·,·,·
Clc1ccc(OCc2nn3c(-c4ccco4)nnc3s2)c(Cl)c1,-3%,-27%,-9%,?,·,7.9µM*,25*,-23,45,?
CC1(OC(=O)c2cccs2)C(=O)C=C2C=C3CCCN3C=C2C1=O (stereo not given),4.5µM*,?,11µM*,22µM*,-60*,14µM*,28*,9,21,·
CCN(CC)CCNC(=O)C(=O)Nc1c2c(nn1-c1ccc(F)cc1)CSC2,33%,·,-8%[60.1 µM],-5%,·,11%,·,·,·,·
COc1cc2ccc(=O)oc2cc1O,5%,-1%,16%,-8%,3,·,·,·,·,·
CCOC(=O)c1cccc(NC(=O)Cn2c(=O)nc(-c3ccccc3F)c3cc(Cl)ccc32)c1,?,·,-11%[60.1 µM],-12%,·,2%,·,·,·,·
